Reference: PubChem BioAssay (NCATS)
Values joined by “and” are separate entries in the source; they are usually repeats but may differ in a detail not shown here. Equal values may be shown once. Results filed as inconclusive are left out. A call without a number means that no potency is given here. Active and inactive are the calls of the source. Unless noted, calls follow the shape of the dose curve; as a rule, active = well fitted curve in the direction sought with a large enough effect; inconclusive = small, poorly fitted or top-dose-only effect, or another doubt; inactive = no such curve, though single readings can be large; an effect the other way counts as inactive or inconclusive.

How the values were obtained:
[1] = biological target: Mitogen-activated protein kinase 10 (Mus musculus) (UniProt Q61831); assay: JNK3 AlphaScreen Assay (AID 530; active = well fitted curve in either direction with a large enough effect, not every such curve was filed as active;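 also: kinase came from lysate of stimulated human HepG2 cells; signal reports phosphorylation of biotinylated GST-cJun 1-79 at Ser73 with 10 µM ATP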)
Summary of the method: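 Activity was read by AlphaScreen after JNK3-containing HepG2 lysate (cytokine pre-activated) phosphorylated biotinylated GST-cJun with 10 uM ATP at room temperature. Phospho-Ser73 cJun antibody with Protein-A acceptor beads provided detection.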

[2] = Cell Viability - Mesenchymal (AID 546);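 also: cells exposed to compound for 40 hours before reading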
Summary of the method: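 Human renal mesenchymal cells (glomerulus-derived), 1000 cells/well, 5 hr 37 °C pre-incubation; compound 40 hr, 37 °C; CellTiter-Glo, 20 min RT; luminescence; AC50 via Hill equation.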

[3] = Cellular Toxicity (caspase-3) Jurkat (AID 655); details: Jurkat caspase-3 activation, luminescence; caspase-3 activation: at 92.2 µM (top of the series), DMSO = 0%, tamoxifen = 100%;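 also: cells exposed to compound for 16 h at 37 °C before reading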
Summary of the method: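 Caspase 3/7 activation is scored as increased luminescence in Jurkat cells cultured with compound for 16 hours in complete medium. AC50 values come from Hill fits of qHTS concentration-response data normalized to DMSO and 100 uM tamoxifen controls.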

[4] = Cellular Toxicity (caspase-3) MRC-5 (AID 659);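 also: cells exposed to compound for 16 h at 37 °C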
Summary of the method: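 MRC-5 fibroblasts, 1500/well; 16 h cpd, 37 °C; Caspase-Glo 3/7, 1 h RT; lumi read. Norm: DMSO = 0%, 10 uM staurosporine = 100%. Hill-fit AC50 from qHTS conc-response.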

[5] = biological target: Cytochrome P450 3A4 (Homo sapiens) (UniProt P08684); assay: qHTS Assay for Inhibitors and Substrates of Cytochrome P450 3A4 (AID 884); also: nearly all actives have a fitted effect of over 50% in size
Sequence of Cytochrome P450 3A4 (Homo sapiens) (P08684 whole entry, looked up): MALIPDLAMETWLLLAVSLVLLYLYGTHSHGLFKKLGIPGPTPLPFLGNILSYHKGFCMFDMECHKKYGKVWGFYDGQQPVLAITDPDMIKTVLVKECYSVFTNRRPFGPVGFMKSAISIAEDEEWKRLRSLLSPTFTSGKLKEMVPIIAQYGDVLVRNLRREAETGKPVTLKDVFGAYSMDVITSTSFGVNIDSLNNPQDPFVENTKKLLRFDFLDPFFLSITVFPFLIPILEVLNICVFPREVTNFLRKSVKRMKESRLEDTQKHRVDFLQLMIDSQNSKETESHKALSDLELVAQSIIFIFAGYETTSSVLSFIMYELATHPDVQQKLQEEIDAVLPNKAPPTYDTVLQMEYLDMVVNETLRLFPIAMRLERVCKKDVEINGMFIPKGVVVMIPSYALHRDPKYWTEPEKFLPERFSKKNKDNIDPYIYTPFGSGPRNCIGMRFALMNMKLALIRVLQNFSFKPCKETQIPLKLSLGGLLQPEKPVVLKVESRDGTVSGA
Summary of the method: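 Luminescent readout of luciferin produced by CYP3A4 (20 nM) dealkylation of Luciferin-PPXE, 25 uM (its KM). NADPH-driven reaction ran 60 min at RT after 10 min compound preincubation; data scaled to 57 uM ketoconazole as 100% inhibition.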

[6] = Cell Viability - LYMP2-001 (AID 921); also: nearly all actives have a fitted effect of over 70% in size
Summary of the method: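 qHTS, 1536-well; lymphoblastoid cells, 24 hr compound, 37 C; ATP by CellTiter-Glo, 30 min RT; luminescence; Hill-fit AC50.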

[7] = MultiTox-Fluor Cytotoxicity Assay - LYMP1-001 - Live Cells (AID 947)
[8] = MultiTox-Fluor Cytotoxicity Assay - LYMP1-002 - Live Cells (AID 955)
Summary of the method: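 Cells were seeded at 2500 per well and incubated 5 hr. Compounds were then added for 16 hr at 37 C, followed by MultiTox-Fluor reagent for 60 min at room temperature and fluorescence reading of viable-cell protease signal.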

[9] = Cell Viability - LYMP2-005 (AID 967)
Summary of the method: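 qHTS viability screen in LYMP2-005 cells: 24 h at 37 C with compound, ATP luminescence via CellTiter-Glo, AC50 from Hill curves.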

[10] = Cell Viability - LYMP2-015 (AID 971); also: nearly all actives have a fitted effect of over 55% in size
Summary of the method: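 Cells are seeded at 2500 per well and incubated 5 hr at 37 C. Compounds are added across a concentration series for 24 hr at 37 C. CellTiter-Glo is added, and luminescence is read after 30 min at room temperature.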

[11] = biological target: Thyroid hormone receptor beta (Homo sapiens) (UniProt P10828); assay: qHTS assay for small molecule agonists of thyroid hormone receptor beta signaling (AID 588545; calls by dose curve)
Sequence of Thyroid hormone receptor beta (Homo sapiens) (P10828 whole entry, looked up): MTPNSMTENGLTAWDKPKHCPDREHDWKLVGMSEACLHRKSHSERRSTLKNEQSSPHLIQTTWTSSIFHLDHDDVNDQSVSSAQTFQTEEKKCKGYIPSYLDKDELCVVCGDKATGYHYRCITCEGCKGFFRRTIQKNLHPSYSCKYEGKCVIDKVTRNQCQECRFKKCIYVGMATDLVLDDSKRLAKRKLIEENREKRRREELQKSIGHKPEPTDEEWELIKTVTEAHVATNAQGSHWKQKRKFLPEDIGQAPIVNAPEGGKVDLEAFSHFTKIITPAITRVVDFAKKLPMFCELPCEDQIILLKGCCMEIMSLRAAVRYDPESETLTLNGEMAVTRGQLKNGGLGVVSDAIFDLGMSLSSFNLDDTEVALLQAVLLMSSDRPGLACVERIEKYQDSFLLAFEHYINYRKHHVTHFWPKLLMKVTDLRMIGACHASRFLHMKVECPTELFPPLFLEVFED
Summary of the method: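 TR-UAS-bla GripTite HEK 293 cells (2500/well, medium with 2% charcoal/dextran FBS) were treated in agonist mode for 18 h at 37 C, titrated. Beta-lactamase was read by CCF4 ratio after 2 h; normalized to 10 nM T3 (100%) and DMSO, Hill-fitted for EC50 and efficacy.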

[12] = qHTS assay for small molecule antagonists of retinoid X receptor alpha signaling (AID 588546; active = well fitted inhibition curve with a large enough effect in the signal ratio, with a control signal flat, not every such curve was filed as active; the % refers to the signal ratio;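 also: cells stimulated with 9-cis-retinoic acid as agonist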); details: HEK293T RXRa-UAS-bla, beta-lactamase ratio, antagonist mode; measured here: W530 green channel, cytotoxicity proxy
Summary of the method: (§1)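 Beta-lactamase reporter inhibition, read as CCF4 fluorescence ratio (ex 405, em 460/530 nm) after 2 h at RT. HEK293T UAS-bla cells, 2500/well, were stimulated with 9-cis-RA at 500 or 100 nM final alongside test compound for 18 h at 37 C.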

[13] = biological target: Retinoic acid receptor RXR-alpha (Homo sapiens) (UniProt P19793); assay: as above; details: HEK293T RXRa-UAS-bla, beta-lactamase ratio, antagonist mode
Sequence of Retinoic acid receptor RXR-alpha (Homo sapiens) (P19793 whole entry, looked up): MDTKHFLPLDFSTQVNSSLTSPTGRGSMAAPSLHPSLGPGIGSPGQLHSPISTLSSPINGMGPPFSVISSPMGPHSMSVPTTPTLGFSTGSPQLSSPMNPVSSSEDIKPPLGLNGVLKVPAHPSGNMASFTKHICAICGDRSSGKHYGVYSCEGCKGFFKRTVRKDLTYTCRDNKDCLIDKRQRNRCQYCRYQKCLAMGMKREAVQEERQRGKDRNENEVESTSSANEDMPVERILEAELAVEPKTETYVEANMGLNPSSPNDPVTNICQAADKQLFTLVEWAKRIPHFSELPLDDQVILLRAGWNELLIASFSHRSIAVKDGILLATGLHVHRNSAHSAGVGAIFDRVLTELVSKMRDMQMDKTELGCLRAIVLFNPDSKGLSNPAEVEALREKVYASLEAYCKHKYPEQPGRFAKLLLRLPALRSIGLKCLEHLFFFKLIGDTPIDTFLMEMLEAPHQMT
Summary of the method: as §1

[14] = biological target: Voltage-gated inwardly rectifying potassium channel KCNH2 (Homo sapiens) (UniProt Q12809); assay: qHTS Assay for Small Molecule Inhibitors of the Human hERG Channel Activity (AID 588834);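 also: U2OS cells transduced with hERG by BacMam; top concentration of the series differs between compounds; lower thallium flux fluorescence means stronger hERG block; nearly all actives have a fitted effect of over 50% in size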
Sequence of Voltage-gated inwardly rectifying potassium channel KCNH2 (Homo sapiens) (Q12809 whole entry, looked up): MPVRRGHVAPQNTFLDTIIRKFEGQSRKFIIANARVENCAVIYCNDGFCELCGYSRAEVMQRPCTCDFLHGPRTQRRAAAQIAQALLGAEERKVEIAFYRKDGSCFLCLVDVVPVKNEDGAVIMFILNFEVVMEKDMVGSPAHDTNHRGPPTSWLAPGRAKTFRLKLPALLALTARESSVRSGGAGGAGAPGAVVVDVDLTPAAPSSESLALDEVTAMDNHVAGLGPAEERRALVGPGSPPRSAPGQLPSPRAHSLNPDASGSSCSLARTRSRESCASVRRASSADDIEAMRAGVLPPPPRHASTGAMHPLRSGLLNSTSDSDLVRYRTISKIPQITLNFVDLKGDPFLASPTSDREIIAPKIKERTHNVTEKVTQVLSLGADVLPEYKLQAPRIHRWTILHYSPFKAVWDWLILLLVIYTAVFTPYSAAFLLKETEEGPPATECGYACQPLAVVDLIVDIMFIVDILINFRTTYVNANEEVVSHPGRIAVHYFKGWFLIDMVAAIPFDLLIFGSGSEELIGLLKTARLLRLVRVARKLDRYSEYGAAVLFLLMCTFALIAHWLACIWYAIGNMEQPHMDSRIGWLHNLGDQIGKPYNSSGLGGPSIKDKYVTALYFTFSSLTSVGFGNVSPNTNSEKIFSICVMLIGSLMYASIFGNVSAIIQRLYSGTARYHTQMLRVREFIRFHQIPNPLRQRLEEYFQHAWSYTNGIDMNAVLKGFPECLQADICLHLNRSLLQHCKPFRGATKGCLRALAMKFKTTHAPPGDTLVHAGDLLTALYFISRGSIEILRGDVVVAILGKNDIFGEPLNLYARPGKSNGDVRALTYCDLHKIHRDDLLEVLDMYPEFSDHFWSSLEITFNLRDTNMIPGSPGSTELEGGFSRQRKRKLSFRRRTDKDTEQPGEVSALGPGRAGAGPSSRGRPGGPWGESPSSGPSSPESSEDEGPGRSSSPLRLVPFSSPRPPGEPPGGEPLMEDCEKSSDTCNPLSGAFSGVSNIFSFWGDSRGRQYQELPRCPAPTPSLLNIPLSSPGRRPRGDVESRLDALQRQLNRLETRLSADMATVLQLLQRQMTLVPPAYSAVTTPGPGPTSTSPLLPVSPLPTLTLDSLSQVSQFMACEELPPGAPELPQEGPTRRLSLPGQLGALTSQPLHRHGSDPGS
Summary of the method: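 Cells were infected with hERG-BacMam virus for 4 hrs at room temperature, grown overnight, then seeded at 2000/well. After dye loading and roughly 10 min compound treatment, thallium influx was triggered and fluorescence recorded.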

[15] = qHTS assay for small molecule disruptors of the mitochondrial membrane potential - 5 hr assay (AID 651755; calls by dose curve; also: nearly all actives have a fitted effect of over 40% in size; also: potency is read from the fitted curve at half-maximal effect)
Summary of the method: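 Read-out: ratiometric Mito-MPS fluorescence, green monomer (ex 490/em 535) vs red mitochondrial aggregate (ex 540/em 590). HepG2 cells treated 5 hr at 37C before 30 min dye loading.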

[16] = qHTS assay for environmental chemicals that activate the Aryl hydrocarbon Receptor (AhR) signaling pathway (AID 651777); details: 1A2-DRE human hepatoma cells, luciferase, 24 h; activation: stronger effect = higher value; also: nearly all actives have a fitted effect of over 15% in size
Summary of the method: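 Human hepatoma 1A2-DRE cells, stably carrying a dioxin response element and CYP1A2 promoter driving luciferase, were exposed to compounds for 24 hr at 37 C and 5% CO2. Luciferase signal was then read after 30 min One-Glo at room temperature.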

[17] = qHTS assay for small molecule activators of the human pregnane X receptor (PXR) signaling pathway (AID 720659; call rule not given here)
[18] = biological target: Nuclear receptor ROR-gamma (Homo sapiens) (UniProt P51449); assay: qHTS assay for small molecule antagonists of the retinoid-related orphan receptor gamma (ROR-gamma) signaling pathway (AID 651802);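 also: CHO cells with doxycycline-induced ROR-gamma expression; nearly all actives have a fitted effect of over 60% in size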
Sequence of Nuclear receptor ROR-gamma (Homo sapiens) (P51449 whole entry, looked up): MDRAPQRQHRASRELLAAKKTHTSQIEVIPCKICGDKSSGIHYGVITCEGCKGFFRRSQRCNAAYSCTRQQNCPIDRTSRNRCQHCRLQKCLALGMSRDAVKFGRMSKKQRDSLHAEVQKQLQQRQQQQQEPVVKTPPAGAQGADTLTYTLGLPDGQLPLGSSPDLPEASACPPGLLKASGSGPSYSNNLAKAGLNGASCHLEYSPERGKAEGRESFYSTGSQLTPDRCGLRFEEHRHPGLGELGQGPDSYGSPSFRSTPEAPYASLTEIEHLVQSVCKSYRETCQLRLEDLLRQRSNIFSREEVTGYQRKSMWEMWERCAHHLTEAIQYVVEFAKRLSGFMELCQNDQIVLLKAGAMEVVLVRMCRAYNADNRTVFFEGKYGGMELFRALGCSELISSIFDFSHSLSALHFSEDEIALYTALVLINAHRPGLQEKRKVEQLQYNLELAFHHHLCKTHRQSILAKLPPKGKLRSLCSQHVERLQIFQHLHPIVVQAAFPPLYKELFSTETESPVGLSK
Summary of the method: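 Steps: cells dispensed; compound or DMSO transferred by pin tool; doxycycline added to induce the ROR response element-driven luciferase; plates held 16hr at 37C; ONE-Glo added and luminescence measured.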

[19] = biological target: Nuclear receptor subfamily 1 group I member 2 (Rattus norvegicus) (UniProt Q9R1A7); assay: qHTS assay for small molecule activators of the rat pregnane X receptor (rPXR) signaling pathway (AID 651751; call rule not given here); details: rPXR reporter cells, luciferase (One-Glo), 24 h
Sequence of Nuclear receptor subfamily 1 group I member 2 (Rattus norvegicus) (Q9R1A7 whole entry, looked up): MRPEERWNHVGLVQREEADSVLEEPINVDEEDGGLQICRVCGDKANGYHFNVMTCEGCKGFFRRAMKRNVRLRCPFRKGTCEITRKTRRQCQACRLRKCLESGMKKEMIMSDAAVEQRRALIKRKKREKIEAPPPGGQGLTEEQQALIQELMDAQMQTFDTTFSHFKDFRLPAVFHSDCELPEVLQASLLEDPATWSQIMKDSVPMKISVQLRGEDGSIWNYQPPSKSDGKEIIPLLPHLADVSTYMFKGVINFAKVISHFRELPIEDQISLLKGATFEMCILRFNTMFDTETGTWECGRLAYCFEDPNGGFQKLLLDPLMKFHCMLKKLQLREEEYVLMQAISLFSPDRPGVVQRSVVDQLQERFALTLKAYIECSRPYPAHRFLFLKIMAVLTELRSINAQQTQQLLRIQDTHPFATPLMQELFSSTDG

[20] = Cellular Toxicity (caspase-3) BJ (AID 658)
Summary of the method: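 qHTS, BJ fibroblasts, 1000 cells/well; 5 hr preincubation, 16 hr compound, 37 °C; Caspase-Glo 3/7 reagent, 1 hr RT; luminescence. DMSO = 0%, 10 uM staurosporine = 100%. Hill-equation AC50.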

| Compound | Potency [1] | Potency [2] | caspase-3 activation [3] | outcome [4] | Potency [5] | Potency [6] | outcome [7] | outcome [8] | Potency [9] | Potency [10] | Potency [11] | max response [12] | max response [13] | Potency [14] | Potency [15] | activation [16] | outcome [17] | Potency [18] | max response [19] | outcome [20] |
| --- | --- | --- | --- | --- | --- | --- | --- | --- | --- | --- | --- | --- | --- | --- | --- | --- | --- | --- | --- | --- |
| Nc1c(Cl)cc([N+](=O)[O-])cc1Cl | inactive | inactive | 3.21% (inactive) | inactive | inactive | inactive | inactive | inactive | inactive | inactive | inactive | 7.55% and -9.5% | 5.54% (inactive) and -6.63% (inactive) | inactive | 42.2 µM (active) | -0.0582% (inactive) and 1.9% (inactive) | inactive |  |  |  |
| CNC(=O)O/N=C/C(C)(C)S(C)=O (stereo not drawn) | inactive | inactive | 0.627% (inactive) | inactive | inactive | inactive | inactive | inactive | inactive | inactive |  | -10.1% and 0.325% | 12.4% (inactive) and -11.4% (inactive) | inactive | inactive |  | inactive | inactive | 6.61% (inactive) and 1.92% (inactive) |  |
| C=CCOCC1CO1 (stereo not drawn) | inactive | inactive | -0.0286% (inactive) | inactive | inactive | inactive | inactive | inactive | inactive | inactive | inactive | 2.33% | 9.76% (inactive) | inactive |  | -0.262% (inactive) | inactive | inactive | -1.61% (inactive) | inactive |
| C=C(Cl)CCl | inactive | inactive | 1.48% (inactive) | inactive | inactive | inactive | inactive | inactive | inactive | inactive | inactive | 4.21% | -0.897% (inactive) | inactive | inactive |  | inactive | inactive | 1.93% (inactive) | inactive |
| O=[N+]([O-])c1ccccc1O | inactive | inactive | 1.37% (inactive) | inactive | inactive | inactive | inactive | inactive | inactive | inactive | inactive | -5.99% | -20.2% (inactive) | inactive | inactive | 0.0323% (inactive) | inactive | inactive | 0.314% (inactive) | inactive |
| Clc1cc(Cl)c(Cl)c(Cl)c1 |  | inactive |  |  | inactive | inactive | inactive | inactive | inactive | inactive | inactive | -0.278% | 14.2% (inactive) | inactive | inactive | 0.248% (inactive) | inactive |  | -2.54% (inactive) | inactive |
| CCC#N | inactive |  | -0.741% (inactive) | inactive | inactive | inactive | inactive | inactive | inactive | inactive | inactive | 15.9% | 10.5% (inactive) | inactive |  |  | inactive | inactive | -2.01% (inactive) |  |
| N#CC(O)c1ccccc1 (stereo not drawn) | inactive | inactive | 2.09% (inactive) | inactive | inactive |  | inactive | inactive | inactive | inactive | inactive | -9.69% | 0.403% (inactive) | inactive | inactive | 0.286% (inactive) | inactive | inactive | 0.679% (inactive) | inactive |
